The sequences below were run on LXRb homodimer (NR concentration 270 nM) (assay: PBM binding z-score (relative to random genomic background probes); higher = stronger binding; sequences stand for … in GC…GCGATTGACAGCGTAGAATGAAGG).
In short: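 Scanned fluorescence from custom Agilent 4×180K protein-binding microarrays was regression-normalized. Binding z-scores use random background probes as reference. Ligand-free nuclear receptor dimers were incubated on the arrays for 1 h and detected with antibodies against each partner (one per run).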

Row | Sequence | PBM binding z-score
1 | ACTCGGAGGACAAGGGTCAGAGCTACGCCAGTGA | -0.535
2 | AGAATTAGGTTATACGTAGATCAGGGAAGAAAGT | 0.596
3 | ATATGTAGGTTATCGGTTCATTCAGTTTGCGCAT | 1.17
4 | TCTGCTAGGTCAGTTGGTAAGCTAACGAGCTGCC | 0.503
5 | ACTAGCAGGCCAAGGGTCACTCAGGATTAGTCCG | -0.237
6 | CCTAGAAGGCCAGGGTCACTCAAGCATTTCGCTT | -0.312
7 | ATCTCTAGGTAAAGTTCAGTGTAAGATCGATAGA | 1.1
8 | CTAACTAGGTCAAGGACAGTGAATCTCCGCACGC | 0.129
9 | ACTATTAGGTGACTTAGGGCAACCGATACGACGC | 0.261
10 | CCTACTGGGCCAAAAAGATCATTGATGCCGATAA | -0.601
11 | CCAGACAGGTGAAAGGTAACTCGGTCTGGTACGC | -0.561
12 | TCTAGTTGGTCAAAGGTCACACATTCGAAATGCG | 1.75
13 | TCTAGTTGGTCGAAGGTCACACACTCGAAATGCG | 0.802
14 | ATCTCTAGCTAACCAAGTTCAGTGAATGCCGAAC | 0.798
15 | CGTCCAAGGTCAGCAAGTCAGTGAAAGCGACGTG | -0.381
16 | ATCGAAAGGTCGATGTGAGTATAGAGAAAGGGAA | 0.549
17 | TTACCAAGGTGAACGTCGTTGATCCCTCTGTAGA | -0.681
18 | AGAACGAGGGCACGCTGAGTTGATAGCAGAGTAG | -0.876
19 | CATACAGGGTCAGCTAGGCGAGAGTAGGGACGGC | 0.134
20 | CGTCCATGGTCAATGCTAGGTCAGTGAAAGCATT | -0.306

Row | Sequence | PBM binding z-score
21 | CCGACTGGTGCAGAAAGGTTACCATACCATCCGG | -0.9
22 | ATACGTAGGTTAGCTGGGGTCATTCAGACTAGGC | 0.757
23 | TCTAGTTGGTCACGGTGGTCACACACGACGGGTA | 0.0154
24 | ATATGTAGGTTAAGGGTTATTCAGGTTGGTTCGC | 1.11
25 | TCTGCTACGTCAGTTGGTCAGCTAACGAGCTGCC | -0.14
26 | TCATATAGGTAAACAGGGGAAAGTCCGTAAGTTA | -0.0206
27 | ACTATTAGTTGAGACGAGGGCAACCGCTAGGTTG | -0.113
28 | TCTCTGAGGACACGAAAGGTCAGAGCTCGACATC | 0.245
29 | CCTAATGGGCCACGAAAGGTCATTGATTCAGTGA | 0.556
30 | TCTAGTTGGTCAAAGGTCACACGCTCGAAATGCG | 1.94
31 | CCTATTGGGCCATCAGGTCATTGATATCAACGTT | -0.199
32 | TGAATGAGGTTAAAGAGCAGGGAACGTGGCGTCG | 0.129
33 | GTTCGGAGGACAAGGTCAGAGCTTTGTCCGTAGA | -0.834
34 | TCATATAGGTAATACAGGTGAAAGCCGGCATCTA | -0.105
35 | GCTTACGGGTCAAAGGTTATTGCATGAATAGAAT | 0.701
36 | TCTAGTAGGTTACCAATGGGGCATTCAGCTTTCT | 0.0938
37 | CGAACGATGGCATGAGTTGATAGCAAATGCCGAT | -0.839
38 | CCGACTGGGGCCGAAAGGTTACCATACCATCCGG | -1.22
39 | CGTCCAAGGTCAAAGGTCAGTTAAGAGATGACGG | 2.51
40 | CCTAGCAGGCCAGGGTCACTCAAGCATTTCGCTT | -1.05

Reference: the supplement of paper PMC6555819
